Hit rate of the full screen: of about 1,900 compounds, about 250 (13%) were called active. About 4% were inconclusive and are not listed.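 Rule for the calls: active = fitted curve reaches 40% rescue activity at or below the top valid dose, in every test run; inconclusive = test runs disagree, some active and some inactive; inactive = every run misses the threshold or moves the wrong way.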 Only a sample is shown. Entries with a potency or affinity are not part of this list.
Test: rescue of simvastatin-induced ATP loss – cell-based, C2C12 myotubes, ATP luminescence, cherry pick, dose response (AID 624405);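 note: myotubes are challenged with simvastatin at 10 µM to lower ATP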
Conditions: 48 h, scaled: DMSO wells 0, geranylgeraniol wells 100; series mostly up to 19.5 µM; rescue activity (ATP increase): at the top concentration
For `O=C(O)c1nn(-c2ccccc2)nc1-c1nn(-c2ccccc2)nc1C(=O)O`, the “rescue activity (ATP increase)” value was 8.4% (inactive).
For `O=S(=O)(NN=C1CCCCC1)c1ccccc1`, the “rescue activity (ATP increase)” value was 2.86% (inactive).
For `CC1(C)NC(=O)N(CC(O)Cn2nnc3ccccc32)C1=O` (configuration not stated), the “rescue activity (ATP increase)” value was 16.7% (inactive).
In the case of `C[C@H](CO)N1C[C@H](C)[C@@H](CN(C)C(=O)C2CCC2)Oc2ncc(C#Cc3cccc(F)c3)cc2C1=O`, the “rescue activity (ATP increase)” value was 0.264% (inactive).
In the case of `Nn1c(SCC(=O)N2CCN(S(=O)(=O)c3ccccc3)CC2)nnc1-c1cccs1`, the “rescue activity (ATP increase)” value was -6.28% (inactive).
With `Cc1ccc(S(=O)(=O)Nc2ccc3c(c2)CC(=O)N([C@@H](C)CO)C[C@@H](C)[C@H](CN(C)Cc2ccc(C(F)(F)F)cc2)O3)cc1` the “rescue activity (ATP increase)” value was 35.9% (inactive).
With `Cc1ccc(C(=O)N2CCSCC2)cc1` the “rescue activity (ATP increase)” value was -3.87% (inactive).
With `CSCCC(NC(N)=O)C(=O)NCC1CCCCC1` (configuration not stated) the “rescue activity (ATP increase)” value was 1.42% (inactive).
For `Cc1ccc(N2CCN(/N=C/c3sccc3C)CC2)cc1`, the “rescue activity (ATP increase)” value was 5.86% (inactive).
With `Cc1noc(C)c1S(=O)(=O)Nc1ccc2c(c1)C(=O)N([C@H](C)CO)C[C@H](C)[C@H](CN(C)S(=O)(=O)c1cccs1)OCCCC[C@H](C)O2` the “rescue activity (ATP increase)” value was -0.171% [at 21 µM] (inactive).
With `C[C@@H]1CN([C@H](C)CO)C(=O)Cc2cc(NC(=O)Nc3cccc4ccccc34)ccc2O[C@H]1CN(C)Cc1ccc(Cl)c(Cl)c1` the “rescue activity (ATP increase)” value was 26.4% [at 21 µM] (inactive).
With `C[C@@H]1CN([C@@H](C)CO)C(=O)Cc2cc(NC(=O)Nc3cccc4ccccc34)ccc2O[C@H]1CN(C)Cc1ccc2c(c1)OCO2` the “rescue activity (ATP increase)” value was 8.72% [at 21 µM] (inactive).
With `O=C(C[C@H]1CC[C@@H](NC(=O)c2ccc3c(c2)OCO3)[C@H](CO)O1)NCc1ccc(Oc2ccccc2)cc1` the “rescue activity (ATP increase)” value was -3.13% (inactive).
For `COC(=O)c1c(C(=O)OC)c2cc(C)ccn2c1Cl`, the “rescue activity (ATP increase)” value was -25% (inactive).
In the case of `C[C@@H]1CN([C@@H](C)CO)C(=O)Cc2cc(NS(=O)(=O)c3ccc(F)cc3)ccc2O[C@H]1CN(C)Cc1ccc(Oc2ccccc2)cc1`, the “rescue activity (ATP increase)” value was 29% (inactive).
In the case of `C[C@@H]1CN([C@@H](C)CO)C(=O)c2cccc(NS(=O)(=O)c3cccs3)c2O[C@@H]1CN(C)S(=O)(=O)c1ccc(Cl)cc1`, the “rescue activity (ATP increase)” value was -8.95% (inactive).
For `COc1cccc(-c2cnc3c(c2)C(=O)N([C@H](C)CO)C[C@H](C)[C@H](CN(C)S(=O)(=O)c2cccs2)O3)c1`, the “rescue activity (ATP increase)” value was -17.5% (inactive).
For `COc1ccc(C2CC(=O)c3cnc(N)nc3C2)c(OC)c1` (configuration not stated), the “rescue activity (ATP increase)” value was -0.556% (inactive).
In the case of `COc1ccc2c(c1OC)C(=O)N(c1ccccn1)C2`, the “rescue activity (ATP increase)” value was 17.7% (inactive).
With `CCOc1ccc(OCCOCCOc2c(Cl)cccc2Cl)cc1` the “rescue activity (ATP increase)” value was 12.4% (inactive).
With `COC(=O)c1cn(CC(=O)N2C(C)CCCC2C)c2ccccc12` (configuration not stated) the “rescue activity (ATP increase)” value was 6.27% (inactive).
In the case of `COc1ccc(S(=O)(=O)Nc2ccc3c(c2)C(=O)N([C@@H](C)CO)C[C@@H](C)[C@H](CN(C)S(=O)(=O)c2ccc(F)cc2)OCCCC[C@H](C)O3)cc1`, the “rescue activity (ATP increase)” value was -11.1% (inactive).
For `CCS(=O)(=O)N1CCCC(C(=O)NCCc2ccc(OC)c(OC)c2)C1` (configuration not stated), the “rescue activity (ATP increase)” value was -21.5% (inactive).
With `O=C(Nc1cccc(Cl)c1)C1CCCN(S(=O)(=O)c2ccc(F)cc2)C1` (configuration not stated) the “rescue activity (ATP increase)” value was 13.5% (inactive).
In the case of `Cc1ccc(S(=O)(=O)Nc2ccc3c(c2)C(=O)N([C@@H](C)CO)C[C@@H](C)[C@H](CN(C)S(=O)(=O)c2cccs2)O3)cc1`, the “rescue activity (ATP increase)” value was -0.835% (inactive).
In the case of `CCOc1ccc(CNn2nnnc2N)cc1`, the “rescue activity (ATP increase)” value was 16.8% (inactive).
In the case of `C=CCN(c1ccccc1OC)S(=O)(=O)c1cccc(C(=O)OC2CCOC2=O)c1` (configuration not stated), the “rescue activity (ATP increase)” value was -36.4% (inactive).
In the case of `CCCNC(=O)N(C)C[C@@H]1Oc2cc(C3=CCCCC3)ccc2S(=O)(=O)N([C@H](C)CO)C[C@@H]1C`, the “rescue activity (ATP increase)” value was 14% (inactive).
In the case of `Cc1ccc(NC(=O)c2ccccc2N(C)S(C)(=O)=O)cc1C`, the “rescue activity (ATP increase)” value was 3.5% (inactive).
In the case of `CSc1ccccc1NC(=O)c1ccccc1N(Cc1ccccc1)S(C)(=O)=O`, the “rescue activity (ATP increase)” value was 33.3% (inactive).
With `C[C@@H]1CCCCO[C@@H](CN(C)C(=O)c2ccccc2)[C@H](C)CN([C@@H](C)CO)C(=O)c2cc(NS(=O)(=O)c3cccs3)ccc2O1` the “rescue activity (ATP increase)” value was 19.3% (inactive).
In the case of `CCOC(=O)c1sc(NC(=O)c2c(C)nn(Cc3ccccc3)c2C)cc1C`, the “rescue activity (ATP increase)” value was -7.04% (inactive).
In the case of `COc1ccc(CN2[C@@H](CO)[C@@H]3c4ccccc4NC[C@@H]32)cc1`, the “rescue activity (ATP increase)” value was -4.08% [at 21 µM] (inactive).
For `COc1ccc(CN2[C@H](CO)[C@@H]3c4ccccc4NC[C@@H]32)cc1`, the “rescue activity (ATP increase)” value was -13.1% (inactive).
For `O=C(Nc1ccccc1Cl)N1C[C@@H]2[C@H](c3ccccc31)[C@@H](CO)N2Cc1ccccc1`, the “rescue activity (ATP increase)” value was -13% (inactive).
With `Cc1ccc(S(=O)(=O)Nc2ccc3c(c2)CC(=O)N([C@H](C)CO)C[C@H](C)[C@@H](CN(C)Cc2ccc(C(F)(F)F)cc2)O3)cc1` the “rescue activity (ATP increase)” value was 38.9% (inactive).
With `O=C(NCc1ccco1)c1ccccc1NS(=O)(=O)c1ccc2c(c1)OCCO2` the “rescue activity (ATP increase)” value was 26% (inactive).
In the case of `FC(F)(F)c1nc2nncn2c2c1CCCCC2`, the “rescue activity (ATP increase)” value was 23.5% (inactive).
For `CCc1ccc(N2CC(C(=O)NC3=NCCS3)CC2=O)cc1` (configuration not stated), the “rescue activity (ATP increase)” value was -11.8% (inactive).
In the case of `Cc1ccc(N(CN2CCCC2=O)C(=O)c2ccc(C)c(C)c2)cc1`, the “rescue activity (ATP increase)” value was 29.9% (inactive).
In the case of `CC(C)N1C(=O)CCC1C(=O)N1CCC(Cc2ccccc2)CC1` (configuration not stated), the “rescue activity (ATP increase)” value was 19.4% (inactive).
For `CC(C)CC(NC(=O)C1CCC(C)CC1)C(=O)Nc1cccnc1` (configuration not stated), the “rescue activity (ATP increase)” value was -6.5% (inactive).
In the case of `COc1ccc(S(=O)(=O)Nc2ccc3c(c2)CC(=O)N([C@H](C)CO)C[C@@H](C)[C@@H](CN(C)Cc2ccc(Cl)c(Cl)c2)O3)cc1`, the “rescue activity (ATP increase)” value was 36.8% (inactive).
For `CC(C)NC(=O)Nc1ccc2c(c1)C(=O)N([C@H](C)CO)C[C@@H](C)[C@H](CN(C)C(=O)C1CCCCC1)OCCCC[C@@H](C)O2`, the “rescue activity (ATP increase)” value was 2.97% (inactive).
In the case of `C[C@@H]1CN([C@H](C)CO)C(=O)Cc2cc(NS(=O)(=O)c3cn(C)cn3)ccc2O[C@H]1CN(C)Cc1ccc(Cl)c(Cl)c1`, the “rescue activity (ATP increase)” value was 12.2% [at 21 µM] (inactive).
With `C[C@@H]1CN([C@@H](C)CO)C(=O)Cc2cc(NS(=O)(=O)c3cn(C)cn3)ccc2O[C@H]1CN(C)Cc1ccc(Cl)c(Cl)c1` the “rescue activity (ATP increase)” value was 4.02% (inactive).
For `C[C@@H]1CN([C@@H](C)CO)C(=O)Cc2cc(NS(=O)(=O)c3cn(C)cn3)ccc2O[C@@H]1CN(C)Cc1ccc(Cl)c(Cl)c1`, the “rescue activity (ATP increase)” value was 18.7% [at 21 µM] (inactive).
With `C[C@H]1CN([C@@H](C)CO)C(=O)Cc2cc(NS(=O)(=O)c3cn(C)cn3)ccc2O[C@@H]1CN(C)Cc1ccc(Cl)c(Cl)c1` the “rescue activity (ATP increase)” value was 12.7% (inactive).
In the case of `COc1ccc(CCNC2CCN(C)CC2)cc1OC`, the “rescue activity (ATP increase)” value was 0.107% (inactive).
In the case of `Cc1[nH]c2ccccc2c(=O)c1SC(F)(F)C(F)C(F)(F)F` (configuration not stated), the “rescue activity (ATP increase)” value was -8.66% (inactive).
For `Cc1ccc(CC2CC(=O)N(CCc3ccc4c(c3)OCO4)C2=O)cc1` (configuration not stated), the “rescue activity (ATP increase)” value was 15.4% (inactive).
With `COc1ccc(NC(=O)N(C)C[C@H]2Oc3ccc(NC(=O)Cn4cnnn4)cc3C(=O)N([C@H](C)CO)C[C@H]2C)cc1` the “rescue activity (ATP increase)” value was 2.03% (inactive).

From PubChem BioAssay AID624405 (Broad Institute, 2012)
